Assay results: PubChem BioAssay

assay: A549 cell viability effects, profiling panel, calcein-AM fluorescence, 48 h, basal (AID 1162); conditions: higher = more signal
Also: test concentration not given here.

Going from O=C1[C@H]2[C@H]3[C@H](O)[C@H](O)CC(=NOCc4ccccc4)[C@H]3CC[C@H]2C(=O)N1C1CCCCC1 to COc1ccc(COC(=O)NN=C2C[C@@H](O)[C@@H](O)[C@@H]3[C@@H]4C(=O)N(Cc5ccc6c(c5)OCO6)C(=O)[C@@H]4CC[C@H]23)cc1, the z-score falls from 0.519 to -0.0897.

First: CCOC(=O)CCN1C(=O)[C@H]2[C@H]3[C@H](O)[C@H](O)CC(=NOCC=C(C)CCC=C(C)C)[C@H]3CC[C@H]2C1=O
Second: CC(=O)OC[C@H]1O[C@H](CC=NOC(C)CN2CCCc3nc(C)c(C)cc32)C=C[C@@H]1OC(C)=O (stereo partly drawn)
The z-score of the first is higher: 0.844 for the first, -0.234 for the second.

First: CCOC(=O)[C@H](CC(C)C)NC(=O)CCC1CC(OC(=O)NCc2ccc3c(c2)OCO3)CC2(CCCC(COC(=O)NCCc3ccccc3OC)O2)O1 (stereo partly drawn)
Second: CO[C@@H]1C=CCC(=O)N[C@@H](C)C(=O)OC[C@@H](NS(=O)(=O)c2ccc(C)cc2)[C@H](C)C=CCC(=O)OC[C@H]1C
The z-score of the first is higher: -0.47 for the first, -0.533 for the second.

For COc1cccc([C@H](O)Cn2cc(-c3ccc(CON=C(C)C)cc3)nn2)c1, the z-score was 0.445.

assay: adipocyte viability effects, profiling panel, cell-based, 3T3-L1 adipocytes, calcein-AM fluorescence, 48 h, basal (AID 1163); conditions: 3T3-L1 adipocytes viability, higher = more signal

Compared with COC(=O)CC=C[C@@H](C)[C@@H](C=NOC[C@@H](C)[C@H](OCc1ccccc1)C(C)C)NS(=O)(=O)c1ccc(C)cc1, CC(CCC(=O)OC[C@H]1O[C@H](C#Cc2ccccc2)C=C[C@@H]1Oc1ccc(C)cc1)=NO[C@H](C)c1cn([C@@H]2COC[C@H]2O)nn1 is lower in z-score: 0.502 for the first, 0.0119 for the second.

Compared with COc1cccc([C@H]2Oc3ccc(OC)cc3C(=NO[C@@H](C)c3cc(-c4c(C)cc(C)cc4C)no3)[C@@H]2O)c1, CC(CCN1CCCCc2nc(C)c(C)cc21)=NO[C@@H](C)c1cc(-c2c(C)cc(C)cc2C)no1 is higher in z-score: -0.583 for the first, 0.531 for the second.

Going from CCN1C(=O)[C@H]2[C@H]3[C@H](O)[C@H](O)CC(=NNC(=O)OCc4ccccc4)[C@H]3CC[C@H]2C1=O to C[C@@H](c1ccccc1)N1C(=O)[C@H]2[C@H]3[C@H](O)[C@H](O)CC(=NNC(=O)OCc4ccccc4)[C@@H]3CC[C@H]2C1=O, the z-score falls from 0.888 to -0.506.

Compared with CC(=O)OC[C@H]1O[C@H](CCON=C(C)CCN2CCCc3nc(C)c(C)cc32)C=C[C@@H]1OC(C)=O, CC(=O)OC[C@H]1O[C@H](CCON=C(C)C)C=C[C@@H]1OC(C)=O is higher in z-score: -0.9 for the first, 0.0363 for the second.

Compared with CCOC(=O)[C@H](Cc1ccccc1)NC(=O)CCC1CC(OC(=O)NCc2cccc3ccccc23)CC2(CCCC(COC(=O)NCCOc3ccccc3)O2)O1 (stereo partly drawn), CCOC(=O)[C@H](Cc1ccccc1)NC(=O)CCC1CC(OC(=O)NCc2cccc3ccccc23)CC2(CCCC(COC(=O)NCCc3ccccc3OC)O2)O1 (stereo partly drawn) is lower in z-score: 0.0331 for the first, -0.211 for the second.

Compared with CC(CCN1CCCc2nc(C)c(C)cc21)=NOC[C@@H](O)COCc1ccco1, CC(C)(C)N1C(=O)[C@H]2[C@H]3[C@H](O)[C@H](O)CC(=NOC[C@@H](O)COCc4ccco4)[C@@H]3CC[C@H]2C1=O is higher in z-score: 0.827 for the first, 0.935 for the second.

Going from C[C@H]1C=CCC(=O)OC[C@H](C)C(=O)N2CCC[C@H]2C(=O)OC1 to C=C(C)C(=O)OC[C@H]1CN2[C@@H](CC[C@@H](C)[C@@H]2c2ccc(Br)cc2)C(=O)O1, the z-score rises from -1.21 to 0.278.

Going from CC(=O)OC[C@H]1O[C@@H](ON=C2[C@H]3CCn4c(=O)n(-c5ccccc5)c(=O)n4[C@H]3[C@H](O)[C@@H]3O[C@H]23)[C@H](OC(C)=O)[C@@H](OC(C)=O)[C@@H]1OC(C)=O to COC(=O)[C@@H]1CC[C@H](C)[C@@H](c2ccc(C)cc2)N1C(=O)c1ccc(C=NOC[C@H]2O[C@H](c3ccccc3)C=C[C@@H]2Oc2ccc(OC)cc2)cc1, the z-score rises from -1.14 to -0.36.

Compared with CCOC(=O)CCN1C(=O)[C@H]2[C@H]3[C@H](O)[C@H](O)CC(=NNC(=O)OCC)[C@H]3CC[C@H]2C1=O, CC(C)CON=C1C[C@@H](O)[C@@H](O)[C@@H]2[C@@H]3C(=O)N(C(C)(C)C)C(=O)[C@@H]3CC[C@@H]12 is higher in z-score: 0.895 for the first, 1.07 for the second.

First: O=C1[C@H]2[C@H]3[C@H](O)[C@H](O)CC(=NOC[C@@H](O)COCc4ccco4)[C@@H]3CC[C@H]2C(=O)N1C1CCCCC1
Second: COc1ccc(O[C@H]2C=C[C@@H](c3ccccc3)O[C@@H]2COC(=O)CCC(C)=NOC[C@@H](O)COCc2ccco2)cc1
The z-score of the first is lower: 0.272 for the first, 0.651 for the second.

CCOC(=O)[C@H](CC(C)C)NC(=O)CCC1CC(OC(=O)NCc2ccc3c(c2)OCO3)CC2(CCCC(COC(=O)NCCC(C)C)O2)O1 (stereo partly drawn) gave a z-score of -0.0921.
